Data reported in PubChem BioAssay (NCI).
The panel holds about 83,000 compounds, 20% with a hit somewhere; the sample as a whole holds those more often.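 Cell lines were cultured in 96-well plates, exposed to a single compound concentration, and assessed for percent growth 48 hours later.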 Values without a mark were called inactive. Calls of active or inactive are those of the source. The calls were made as follows: active = growth percent below 10; inactive = the rest.

How the values were obtained:
Experiment in all cases: NCI-60 one-dose screen, 48 h (100 = growth as untreated, 0 = no growth, -100 = all killed)
Details in all cases: 10 µM unless noted
NCI-H23 lung = system: NCI-H23 lung
NCI-H226 lung = system: NCI-H226 lung
NCI-H322M lung = system: NCI-H322M lung
HOP-62 NSCLC = system: HOP-62 NSCLC
NCI-H460 lung = system: NCI-H460 lung
HOP-92 NSCLC = system: HOP-92 NSCLC
NCI-H522 lung = system: NCI-H522 lung
A549/ATCC NSCLC = system: A549/ATCC NSCLC
786-0 renal = system: 786-0 renal
COLO 205 colon = system: COLO 205 colon
DU-145 prostate = system: DU-145 prostate
K-562 leukemia = system: K-562 leukemia
MALME-3M melanoma = system: MALME-3M melanoma
MDA-MB-231 breast = system: MDA-MB-231 breast
RXF 393 renal = system: RXF 393 renal
SF-268 CNS = system: SF-268 CNS
SF-295 CNS = system: SF-295 CNS
SF-539 CNS = system: SF-539 CNS
UACC-257 melanoma = system: UACC-257 melanoma
M14 melanoma = system: M14 melanoma

SMILES	growth (NCI-H23 lung)	growth (NCI-H226 lung)	growth (NCI-H322M lung)	growth (HOP-62 NSCLC)	growth (NCI-H460 lung)	growth (HOP-92 NSCLC)	growth (NCI-H522 lung)	growth (A549/ATCC NSCLC)	growth (786-0 renal)	growth (COLO 205 colon)	growth (DU-145 prostate)	growth (K-562 leukemia)	growth (MALME-3M melanoma)	growth (MDA-MB-231 breast)	growth (RXF 393 renal)	growth (SF-268 CNS)	growth (SF-295 CNS)	growth (SF-539 CNS)	growth (UACC-257 melanoma)	growth (M14 melanoma)
OCC(O)c1nc2ccc3[nH]ncc3c2c2c1CCCC2 (stereo not given)	2.08% (active)	-4.5% (active)	8.59% (active)	10.6%	5.14% (active)	-10.3% (active)	13.3%	6.34% (active)	4.15% (active)	1.61% (active)	11.7%	37.2%	19%	1.65% (active)	-58.4% (active)	-3.77% (active)	9.19% (active)	-39.1% (active)	10.2%	5.99% (active)
N#C/C(=C\c1ccc(-c2ccc(Cl)c(Cl)c2)o1)c1nc(-c2ccco2)cs1	86.6%	81.5%	79.8%	79.9%	87.7%	109%	89.3%	113%	110%	106%	114%	113%	89.1%	84.1%	121%	97.2%	98.7%	101%	118%	99.3%
O=C(/C=C/c1ccccc1)c1ccc(O)c(CN2CCN(c3cc4c(cc3F)c(=O)c(C(=O)O)cn4C3CC3)CC2)c1	34.4%	40.4%	22.7%	25.1%	34.7%	-5.65% (active)	1.49% (active)	17.6%	23.9%	89.8%	31.3%	16.7%	18.9%	33.3%	17.4%	28.1%	4.62% (active)	10.3%	31.7%	27.9%
NC1=C(Cl)C(=O)c2ccc(S(N)(=O)=O)cc2C1=O	-49.8% (active)	-51% (active)	-97% (active)	-68.2% (active)	-65.8% (active)	-58.1% (active)	-84.1% (active)	-53.7% (active)	-29.8% (active)	-90.3% (active)	-90.1% (active)	-12.7% (active)	-96.1% (active)	-3.41% (active)	-99.2% (active)	-74.4% (active)	-86.1% (active)	-84.5% (active)	-95.3% (active)	-89.6% (active)
Cc1cc(N2CCOCC2)nc(NCc2cc(Nc3ccnc4cc(Cl)ccc34)ccc2F)n1	-32.9% (active)	16.1%	-27.6% (active)	-63% (active)	-65.7% (active)	-30.8% (active)	-61% (active)	-49.4% (active)	-93.7% (active)	-70.9% (active)	-57.6% (active)	-4.96% (active)	-73.7% (active)	-78.3% (active)	-92.4% (active)	-52.5% (active)	-84.4% (active)	-80.4% (active)	-68.3% (active)	-83.7% (active)
CCCn1c(=O)[nH]c(N)c([C@H]2c3ccccc3Oc3[nH]c(=O)n(CCC)c(=O)c32)c1=O	86.2%	102%	85.4%	90.8%	111%	102%	20.7%	84.8%	82.7%	86.4%	75.1%	52.6%	78.4%	81.8%	98.2%	94.4%	88.1%	100%	76.3%	83.8%
COc1ccc(/C=C2\Oc3cc(OCCCCN4CCCC4)ccc3C2=O)cc1	83.3%	94.5%	98.6%	91.7%	1.37% (active)	73.7%	91.9%	79.3%	85.2%	86.4%	95%	-40.3% (active)	110%	91.3%	74.5%	87.9%	83.5%	42.4%	96.9%	86.2%
O=[N+]([O-])c1cnc(N2CCN(CC3CC3)CC2)nc1N1CCN(CC2CC2)CC1	95.4%	81.3%	88.8%	108%	102%	74%	93.9%	104%	94.8%	97.1%	101%	102%	97.7%	99.9%	73.1%	87.7%	99.5%	90.8%	108%	98.2%
O=C(CN1C(=O)/C(=C/c2ccc(Cl)cc2)SC1=S)NCCCN1CCOCC1	97%	95.2%	104%	111%	101%	85.7%	96.9%	104%	111%	116%	102%	94.2%	90.7%	99.3%	105%	93.6%	93.2%	92.8%	101%	113%
O=C1OC(c2ccccc2)C(O)=C1c1ccccc1 (stereo not given)	115%	100%	130%	122%	113%	96.4%	110%	86.6%	116%	120%	112%	110%	116%	104%	111%	96.4%	109%	102%	95.2%	111%
CCC(=O)c1ccc(Cl)s1	104%	103%	134%	109%	99%	102%	93.7%	98.7%	105%	101%	111%	109%	115%	106%	115%	94.8%	113%	114%	104%	103%
Cn1ccnc1C(=O)/C=C/c1ccccc1	33.1%	50.7%	10.4%	-54.9% (active)	-17.9% (active)	-9.57% (active)	-67.4% (active)	33.7%	-35.6% (active)	23%	-54.5% (active)	8.07% (active)	62.9%	34.7%	12.9%	23.3%	20.5%	-38% (active)	51.8%	-1.9% (active)
CCOc1cc2ncc(C#N)c(Nc3ccc(F)c(Cl)c3)c2cc1NC(=O)CC1CCSS1 (stereo not given)	-50.6% (active)	-50.9% (active)	-74.5% (active)	-66% (active)	-64.4% (active)	-15.3% (active)	-48.6% (active)	-75.6% (active)	12.1%	-73.5% (active)	-81.5% (active)	-26.4% (active)	-57.8% (active)	-66.4% (active)	-56.5% (active)	-55.2% (active)	-36.8% (active)	-12.6% (active)	-53.6% (active)	-66.8% (active)
Cc1cc(C)nc(SC2=C(Nc3ccc(O)cc3)C(=O)N(Cc3ccccc3)C2=O)n1	98.8% [40 µM]	89.7% [40 µM]	108% [40 µM]	100% [40 µM]	85.3% [40 µM]	38.1% [40 µM]	78.3% [40 µM]	63% [40 µM]	97.6% [40 µM]	108% [40 µM]	96.8% [40 µM]	78.1% [40 µM]	102% [40 µM]	80.7% [40 µM]	29.3% [40 µM]	74.6% [40 µM]	94.8% [40 µM]	94.2% [40 µM]	88.1% [40 µM]	105% [40 µM]
